In PubChem BioAssay AID485364 (National Center for Advancing Translational Sciences (NCATS), 2010):
Out of some 360,000 compounds screened, about 11,000 (3.1%) were called active. Inconclusive results (about 4%) are left out. For the sample, actives were picked, then their nearest neighbours and some compounds at random. A number with no mark means an inactive call. The call rests on the fitted dose curve; in most records, active means well fitted inhibition curve with a large enough effect; inconclusive means small, poorly fitted or top-dose-only effect; inactive means no such curve, though single readings can be large or run the other way.

Target: Schistosoma mansoni thioredoxin glutathione reductase (TGR) (UniProt Q962Y6)
Test: qHTS Assay for the Inhibitors of Schistosoma Mansoni Peroxiredoxins; further: nearly all actives have a fitted effect of over 60% in size
Conditions: purified TGR, DTNB reduction, TNB absorbance 405 nm; series mostly up to 114 µM; activity change, negative = inhibition: at the top concentration
Summary of the method: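 Kinetic colorimetric format: TGR-catalysed, NADPH-driven DTNB reduction monitored via TNB absorbance. Enzyme dispensed at 20 nM; compound exposure 15 min at room temperature before reaction start.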
On the % scale 0 is the no-effect control and ±100 the full control effect; potency means the concentration at half of the fitted maximal effect.

Point of comparison: `COc1ccc(Cc2nc3ccc(C(=O)NCc4ccccc4C)cc3o2)cc1`, “activity change, negative = inhibition” value 3.84%. Against it:
- Cc1cc(/C=C2\SC(=Nc3ccc(N4CCOCC4)cc3)N(C)C2=O)c(C)n1-c1cccnc1 — lower, -22.7%
- CN=C1S/C(=C\c2c(OC)cc(OC)cc2OC)C(=O)N1C — lower, -16.8%
- CCOC(=O)c1ccc(NC(=O)CC2C(=O)N(c3cccc(OC)c3)C(=O)N2C2CCCCC2)cc1 (stereo unspecified) — higher, 6.04%
- COc1ccc(NC(=O)c2ccc3nc(C(C)C)oc3c2)cc1OC — lower, -0.734%
- COc1ccccc1N1CCN(C(CNC(=O)C(=O)NCc2ccc(C)cc2)c2cccnc2)CC1 (stereo unspecified) — lower, -3.19%
- Cc1c(NC(=O)CCCOc2ccccc2)cccc1[N+](=O)[O-] — lower, -7.24%
- Cc1c(NC(=S)NCc2ccc(F)cc2)cccc1[N+](=O)[O-] — lower, -22.1%
- O=C(NCCc1csc(-c2ccc(C(F)(F)F)cc2)n1)C(=O)Nc1ccc(F)c(Cl)c1 — higher, 5.45%
- CCCOc1ccc(CN(CCO)CCO)cc1C(=O)OC — lower, -2.83%
- CCOc1ccccc1NS(=O)(=O)c1c[nH]c(C(=O)OC)c1 — lower, 0.0214%
- CC(=O)N1CCc2cc(S(=O)(=O)NC(Cc3ccccc3)C(=O)NCc3ccc(C)cc3)ccc21 (stereo unspecified) — lower, 0.332%
- CCc1nn(CC(=O)NCC(C)c2ccccc2)c(=O)c2cc3occc3n12 (stereo unspecified) — lower, -3.19%
- Cc1cc(C)cc(-n2c(SCC(=O)NCC3CCCO3)nc3c([nH]c4ccccc43)c2=O)c1 (stereo unspecified) — higher, 4.33%
- Cc1nnc(SCC(=O)N2CCOCC2)[nH]c1=O — lower, -0.867%
- CCOC(=O)CSc1nc(C)c(Oc2ccc(Cl)cc2Cl)c(=O)[nH]1 — lower, 0.0744%
- Cc1ccccc1C(=O)Nc1cc(C)c(O)c(-c2nc3ccccc3o2)c1 — lower, -2.01%
- COc1cccc(Cn2c(CNS(=O)(=O)c3ccc(Cl)s3)nc3cccnc32)c1 — lower, -0.347%
- O=C1c2cccc(OCC(=O)N3N=C(c4cccs4)CC3c3ccc(F)cc3)c2CCN1Cc1ccccc1 (stereo unspecified) — lower, 2.05%
- Cc1ccc(C2=NN(C(=O)COc3ncnc4ccccc34)C(c3ccco3)C2)cc1 (stereo unspecified) — lower, -12.3%
- Cc1ccc(Cl)cc1NC(=O)CCS(=O)(=O)c1ccc(Br)s1 — lower, -2.26%
- O=C(CSc1nccn1Cc1ccc(Cl)cc1)NCc1ccccc1 — lower, -4.14%
- Cc1ccc2c(=O)c(C(=O)c3ccc(F)cc3)cn(CC(=O)NC3CCCCC3)c2n1 — lower, -0.574%
- Cn1c(=O)c2c(ncn2CC(=O)Nc2cccc(C(F)(F)F)c2)n(C)c1=O — higher, 7.76%
- O=C(CSc1nnc(-c2ccccc2F)o1)Nc1cccc(C(F)(F)F)c1 — lower, 1.64%
- O=C(CSc1nc(-c2ccccc2)cs1)Nc1cccc([N+](=O)[O-])c1 — higher, 7.7%
- O=[N+]([O-])c1cccc(S(=O)(=O)NCc2ccccn2)c1 — lower, -6.1%
- O=C(COc1ccccc1)OCc1cc(=O)n2nc(-c3cccs3)sc2n1 — lower, 0.151%
- CCOC(=O)c1ccc(NC(=O)c2c(NCc3cccs3)sc3c2CCCC3)cc1 — lower, -32.3%
- Cc1cccc(CC(=O)N2CC(=O)Nc3ccc(F)cc3C2c2ccccc2)c1 (stereo unspecified) — lower, -2.49%
- CCOC(=O)c1ccccc1NC(=O)c1sc2nc(-c3ccc(F)cc3)cn2c1C — lower, 1.27%
- Cc1nn(CC(=O)NCc2ccccn2)c(C)c1[N+](=O)[O-] — higher, 3.91%
- Cc1c2cnn(CC(=O)NCCCN3CC(C)CC(C)C3)c(=O)c2c(C)n1Cc1ccc(Cl)cc1 (stereo unspecified) — lower, -1.92%
- Cc1ccc(Cn2c(C)c3cnn(CC(=O)NCc4ccccc4)c(=O)c3c2C)cc1 — lower, -8.1%
- CN(C(=O)CSc1nnc(NC(=O)Nc2ccccc2)s1)c1ccccc1 — lower, -0.9%
- CCOC(=O)c1c(C)oc2ccc(N(C(=O)c3ccncc3)S(=O)(=O)c3ccc(CC)cc3)cc12 — lower, -2.52%
- Cc1c(Cl)cccc1NC(=O)N1CCN(C(=O)c2nsc3ccccc23)CC1 — lower, -2.35%
- CNc1ccc(-c2nc(-c3ccccc3C)no2)cc1[N+](=O)[O-] — lower, -3.25%
- O=C(CSCc1cccs1)N1CCCC1 — lower, -0.5%
- CC1CC(C)CN(C(=O)CSc2ccsc2[N+](=O)[O-])C1 (stereo unspecified) — lower, -19.5%
- COc1cc(C(=O)NCCS(=O)(=O)N2CCN(c3ccccc3)CC2)cc(OC)c1OC — higher, 7.43%
- COc1ccc2c(c1)c(N1CCCC1=O)c(C(=O)Nc1ccc(OC)c(Cl)c1)n2C — higher, 7.32%
- COc1ccccc1NC(=O)[C@H](COCc1ccccc1)NC(=O)OC(C)(C)C — lower, -24.2%
- CCc1ccccc1NC(=O)CSc1nnc([C@@H](NC(=O)OC(C)(C)C)C(C)CC)o1 (stereo partly specified) — lower, 1.47%
- CCN(Cc1ccccc1)S(=O)(=O)c1ccc2c(c1)CCCN2C(C)=O — lower, -1.01%
- Cc1cc(NC(=O)c2cccc(Cl)c2)ccc1-c1cc2ccccc2oc1=O — higher, 8.29%
- O=C(CSCc1cnn(-c2ccccc2)c1-n1cccc1)NCc1ccccc1Br — higher, 23.9%
- COc1ccc(-n2c(SCC(=O)Nc3ccc(Cl)c(C)c3)nc3n[nH]c(C)c3c2=N)cc1 — higher, 5.5%
- COc1ccccc1CNC(=O)Cn1nc(C)c2nn(-c3ccc(Cl)cc3)c(C)c2c1=O — higher, 4.8%
- CCOc1ccccc1NC(=O)CCn1cnnn1 — lower, -2.07%
- CCN(CC)CCNC(=O)c1cc2c(=O)oc3ccc(C)cc3c2s1 — higher, 11.6%
- CCc1ccc(NC(=O)c2cc(S(=O)(=O)N3CCCC(C)C3)cn2C)cc1 (stereo unspecified) — lower, -0.776%
- COc1ccc(CNC(=O)c2ccc(NC(=O)N3CC4CCCN4c4ccccc43)cc2)cc1 (stereo unspecified) — lower, -14.3%
- COc1ccc(-n2c(SC)nc(O)cc2=O)cc1 — lower, -1.27%
- CSc1nc2ccc(C)cc2c(=O)n1-c1cccnc1 — higher, 23.6%
- COc1ccc(Nc2ncc(C(=O)Nc3cc(C)ccc3OC)c3ccccc23)cc1 — lower, -2.37%
- CCN1CCN(CCCNC(=O)c2cnn(-c3ccc(C)cc3C)c2C2CCN(C(=O)OC(C)(C)C)CC2)CC1 — higher, 6.79%
- O=C1C(Cl)=C(N2CCOCC2)C(=O)N1c1ccccc1 — higher, 62.2%
- O=C1c2ccccc2-c2ncnc3c(N4CCOCC4)cc(N4CCOCC4)c1c23 — lower, 0.658%
- CCCS(=O)(=O)N1CCC(n2c(C(F)(F)F)nc3cccnc32)CC1 — lower, -6.19%
- COc1ccccc1-c1cc2nc(C)c(CCC(=O)O)c(C)n2n1 — lower, -1.61%
- CCOCCCNC(=O)c1c(NC(=O)Cc2coc3ccc(C)cc23)sc2c1CCC2 — higher, 54%
- CC(C)(CCl)C(=O)Nc1ccc(Sc2ccc(F)cc2)cc1 — lower, 0%
- O=C(Nc1ccc(Sc2ccc(Br)cc2)cc1)c1ccco1 — higher, 7.73%
- COc1ccc(-n2c(SC)nc3sc4c(c3c2=O)CCN(C(C)=O)C4)cc1 — higher, 7.25%
- Cc1cccc(-c2nnc(SCC(=O)N3CCCc4ccccc43)o2)c1 — lower, 0.677%
- COC(=O)c1ccccc1NC(=O)c1ccc(COc2ccccc2Cl)o1 — higher, 4.06%
- CCOc1ccc(NC(=O)C(=O)NCCc2csc3nc(-c4ccccc4F)nn23)cc1 — lower, -0.856%
- O=c1cc(-c2ccccc2)nc(N2CCCCC2)[nH]1 — lower, 0%
- COc1ccc(C(=O)Nc2cccc(C(=O)OCc3cc(=O)n4c5c(sc4n3)CCCC5)c2)cc1 — lower, 3.52%
- Oc1ccccc1-c1nc(/C=C/c2ccc(F)cc2)no1 — lower, 0.232%
- Cc1cccc(N(Cc2ccccc2)C(=O)c2ccccc2F)c1 — lower, -1.12%
- COC(=O)N(NC(=O)C(O)(C(C)C)C(C)C)c1ccccc1 — lower, -2.07%
- CCC(C)NC(=O)CCCc1ccccc1 (stereo unspecified) — lower, 0.801%
- CC(C)(O)C(=O)NN(C(=O)c1ccccc1)c1cccc(Br)c1 — lower, 1.33%
- CCC(=O)N1c2ccccc2CC1C(=O)N1CCN(c2ccccc2)CC1 (stereo unspecified) — lower, -1.62%
- COc1ccccc1CNC(=O)C(Cc1ccccc1)NS(=O)(=O)c1ccc2c(c1)oc(=O)n2C (stereo unspecified) — lower, 0.69%
- CCOc1ccccc1C(=O)NC1(C(F)(F)F)C(=O)Nc2c1c(=O)[nH]c(=O)n2-c1ccc(F)cc1 (stereo unspecified) — higher, 8.33%

`CN1C(=O)/C(=C/c2ccco2)SC1=Nc1cccc(C(=O)O)c1` was tested, and the Potency was 14.1 µM (active).
For `Cc1c(NC(=O)/C=C/C(=O)O)cccc1[N+](=O)[O-]`, the Potency was 50.1 µM (active).
With `CCOc1ccc(CN(CCCl)CCCl)cc1C(=O)OC` the Potency was 14.1 µM (active).
In the case of `CCCCOC(=O)CNc1nnc(SCC(=O)OCC)[nH]c1=O`, the Potency is reported as 14.1 µM (active).
In the case of `O=C(COc1ccccc1Cl)N1N=C(c2cccs2)CC1c1ccco1` (stereo unspecified), the Potency is reported as 35.5 µM (active).
`O=C1N[C@@H](Cc2ccccc2)C(=O)N2[C@H]1C[C@]1(Br)c3ccccc3N(S(=O)(=O)c3ccccc3)[C@H]21` was tested, and the Potency was 22.4 µM (active).
`O=c1cc(CO)oc(C(Nc2cccc(C(F)(F)F)c2)c2ccccn2)c1O` (stereo unspecified) was tested, and the Potency was 11.2 µM (active).
For `O=c1cc(CO)oc(C(Nc2cccc([N+](=O)[O-])c2)c2ccccn2)c1O` (stereo unspecified), the Potency was 50.1 µM (active).
In the case of `Cc1c2cnn(CC(=O)NCc3ccccn3)c(=O)c2c(C)n1Cc1ccc(Cl)cc1`, the Potency is reported as 44.7 µM (active).
For `O=C(Cn1ncc2c3ccccc3n(Cc3ccccc3)c2c1=O)NCc1ccccn1`, the Potency was “inactive”.
With `Cc1ccc(Cn2c(C)c3cnn(CC(=O)NCc4ccccn4)c(=O)c3c2C)cc1` the Potency was 35.5 µM (active).
`O=C(CSc1ccsc1[N+](=O)[O-])N1CCCCC1` was tested, and the Potency was 31.6 µM (active).
In the case of `C[C@@H](NC(=O)OC(C)(C)C)c1nnc(S(=O)(=O)Cc2ccccc2)o1`, the Potency is reported as 0.794 µM (active).
With `O=C(/C=C/Sc1ncn[nH]1)c1ccc(Cl)cc1` the Potency was 0.794 µM (active).
With `CCOC(=O)c1ccc(NC(=O)CCn2cnnn2)cc1` the Potency was 89.1 µM (active).
In the case of `CCOC(=O)c1ccc(NC(=O)CCn2c(=O)oc3ccccc32)cc1`, the Potency is reported as “inactive”.
With `COc1ccc2c(c1OC)C(=O)OC2c1c(O)nc(SC)n(-c2ccccc2)c1=O` (stereo unspecified) the Potency was 7.94 µM (active).
With `COC1=C(N2CCOCC2)C(=O)c2ccccc2C1=O` the Potency was 17.8 µM (active).
`O=C(CCl)Nc1ccc(Sc2ccc(NC(=O)CCl)cc2)cc1` was tested, and the Potency was 2.82 µM (active).
With `CC(=O)c1cc(-c2ccccc2)[nH]c1N1CCCC1` the Potency was 50.1 µM (active).
In the case of `CC(=O)c1cc(-c2ccccc2)n(CC(=O)NC2CCCCC2)c1C`, the Potency is reported as “inactive”.
`CCCC(O)(CCC)C(=O)NN(C(=O)CCl)c1cccc(C)c1` was tested, and the Potency was 25.1 µM (active).
For `CCCCC(O)(CCCC)C(=O)NN(C(=O)CCl)c1ccccc1`, the Potency was 8.91 µM (active).
